PubChem BioAssay (NCI)
This is part of a sample that, as a whole, favours compounds with a hit. Of some 83,000 tested, about 20% had one in any assay.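 Single-concentration screen, 48 h exposure, 96-well plates. Endpoint: percent growth. Below 10 = active.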 Values without a mark were called inactive. The source made the active and inactive calls.

The molecules below were run on MDA-MB-468 breast (assay: NCI-60 one-dose screen, 48 h (100 = growth as untreated, 0 = no growth, -100 = all killed)). Conditions: 10 µM unless noted.

Structure (SMILES)	growth
CCC(=O)Oc1ccc2c(c1)CC[C@@H]1[C@@H]2CC[C@]2(C)C[C@H](OC(=O)CC)C[C@@H]12	47.9%
C(=C\c1ccncc1)/c1ccncc1	92.6%
Cc1ccc(-n2nc3c(c(C#N)c2=O)CC(c2ccccc2Cl)C([N+](=O)[O-])=C3O)cc1 (stereo not given)	114%
COc1cc(Cn2cc3c(c2)-c2onc(CN4CCCC4)c2CC3)cc(OC)c1OC	82.7%
CCn1nc(-c2ccc(C(=O)OC)cc2)nc2c(=O)n(C)c(=O)nc1-2	82%
COc1cccc(C(=O)Nc2cccc(C#Cc3cccc4[nH]nc(N)c34)c2)c1	24.5%
CN(C)CCCNC(=O)c1cncnc1Nc1ccc(OCc2cccc(F)c2)c(Cl)c1	-7.83% (active)
CC(C)(C#N)c1cc(F)cc(C(=O)Nc2cc(Nc3ncccc3-c3ncnc4nc[nH]c34)ccc2F)c1	107%
Oc1ccc(/C=N/Nc2nnc(N/N=C/c3ccc(O)cc3O)c3ccccc23)c(O)c1	-47.3% (active)
FC(F)(F)c1ccc(-c2nc(-c3nc4cc(Cl)c(Cl)cc4[nH]3)c3ccccn23)cc1	41.9%
COc1ccc(C2=Nn3c(NN)nnc3SC2)cc1	106%
Cc1nc2ccccc2c(/C=C/c2ccc(F)cc2)c1C(N)=O	107%
COc1ccc(OC)c(/C=C/c2nc(SCc3ccccc3)n(-c3ccc(Cl)cc3)n2)c1	34.4%
CC(C)N1C(=O)/C(=C2\SC(=S)N(C(C)C)C2=O)SC1=S	97.1%
O=C(Nc1ccc(F)cc1)ON=C1CCCCC1	105% [100 µM]
CN(CCCCCl)P(=O)(OCc1ccc([N+](=O)[O-])o1)C(F)(F)C[C@H](NC(=O)CNC(=O)c1ccc(N=[N+]=[N-])cc1)C(=O)NCCc1ccc(O)cc1 (stereo not given in full)	12.5%
O=C(Nc1cccc(Cl)c1)c1ccc(Cl)cc1Cl	96.9%
Cc1ccc(-c2cc3nc(C(Cl)Cl)nc(C)n3n2)cc1	110%
O=S(=O)(NCCNc1nccc(-c2c(-c3cccc(F)c3)nc3occn23)n1)c1ccc(C(F)(F)F)cc1	74.7%
CC1(C)NCCC[C@]2(C)[C@H]3CC=C4[C@@H]5C[C@@](C)(CO)CC[C@]5(C)CC[C@@]4(C)[C@]3(C)CC[C@@H]12	67.6%

Structure (SMILES)	growth
Cc1ccc(S(=O)(=O)N/N=C/C2(c3ccccc3)CC2)cc1	95.8%
CCC(CC)NCCCCCNc1cc(OC)cc2cccnc12	57.8%
Cc1noc(C)c1CSc1nc2ccccc2n1-c1ccccc1	108%
COc1ccc(/C=C/C(=O)c2cc(OC)c(OC)c(OC)c2)cc1OCC(=O)Nc1nc2ccc(OC(F)(F)F)cc2s1	55.1%
COc1cnc2c(c1)C(=O)c1c-2n(CCCN2CCCC2)c(=O)c2cc([N+](=O)[O-])ccc12	-41.1% (active)
CCCn1cnc2c(c1=N)C(c1ccc(F)cc1)c1sc3c(F)cccc3c1O2 (stereo not given)	58.4%
Cc1nn(C)c2ncnc(N/N=C/c3cccc(O)c3O)c12	-11% (active)
CCCCC(CCCCCC(CCCC)NCc1ccc2c(c1)OCO2)NCc1ccc2c(c1)OCO2 (stereo not given)	-90.7% (active)
Cc1cc2cccnc2c2ncccc12	-20.5% (active)
CCOC(=O)C(Nc1ccccc1)C(=O)OCC	104%
Cc1ccccc1Nc1cc(O)c2c(=O)cc(-c3ccccc3)oc2c1	-2.12% (active)
COc1ccc(Cl)cc1NC(=O)c1cc2c([nH]1)-c1nc(NC(=O)C(C)(C)C)sc1CC2	84.9%
N#CCCN1CCN(CCC#N)C1=S	119%
O=C1/C(=C/c2ccc(Cl)cc2)SC(=Nc2ccc(Cl)cc2)N1Cc1nc2ccccc2[nH]1	78.6%
CCOC(=O)c1c(Cl)c2c(n1Cc1ccc(OC)cc1)-c1oncc1CCC2	101%
CN1CCN(c2ccc(/C=N/n3cnc4oc(-c5ccccc5)cc4c3=N)cc2)CC1	97.6%
COc1ccc(/C(=C2\O[C@@H]([C@H](O)CO)[C@H]3OC(C)(C)O[C@@H]23)c2cc(OC)c(OC)c(OC)c2)cc1O	107%
COc1ccc(-c2nc(-c3cn(C)c4ncccc34)cs2)cc1	-6.3% [100 µM] (active)
COC1(OC)C2(Cl)CCC1(Cl)C(Cl)=C2Cl	111%
COc1cccc(-c2nn(C(C)(C)C)cc2-c2ccnc(NCCCNS(=O)(=O)c3ccc(C)cc3)c2)c1	104%
